Measurements published in PubChem BioAssay (NCI).
Where “and” joins values, the source holds several entries; their conditions need not be identical. Equal values may be shown once. This is part of a sample that, as a whole, favours compounds with a hit. Of some 79,000 tested, about 15% had one in any assay. Some compounds were tested as several samples or in several runs, with calls that do not always agree. Calls of active or inactive are those of the source. Rule as the data show it: active = growth inhibition above about 70%; inactive = the rest.

Assays:
[1] = NCI Yeast Anticancer Drug Screen. Data for the rad50 strain (AID 155);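 also: 0% = growth of vehicle-only cultures of the same strain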; details: S. cerevisiae rad50 strain growth inhibition, stronger effect = higher value
Outline: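 Cells are treated with compound, grown, and their growth is then scored against vehicle-only cultures of the same repair-deficient yeast strain.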

[2] = NCI Yeast Anticancer Drug Screen. Data for the mec2-1 strain (AID 157); details: S. cerevisiae mec2-1 strain, stronger effect = higher value
Outline: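 Test agents were screened against the mec2-1 yeast strain, with defined DNA repair or cell cycle alteration. Growth was scored as inhibition against vehicle-only controls.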

[3] = NCI Yeast Anticancer Drug Screen. Data for the sgs1 mgt1 strain (AID 161);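 also: 0% = growth of cultures given vehicle only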; details: S. cerevisiae sgs1 mgt1 strain, stronger effect = higher value
Outline: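 Inhibition of yeast growth, normalised to vehicle-treated controls, is reported for a strain bearing genetic alterations in DNA damage repair.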

[4] = NCI Yeast Anticancer Drug Screen. Data for the cln2 rad14 strain (AID 165);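 also: 0% = growth equal to vehicle treated cultures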; details: S. cerevisiae cln2 rad14 strain, stronger effect = higher value
Outline: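 Growth of compound-exposed yeast (cln2 rad14 genotype) measured and expressed as inhibition relative to vehicle.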

[5] = NCI Yeast Anticancer Drug Screen. Data for the bub3 strain (AID 167); details: S. cerevisiae bub3 mutant strain, stronger effect = higher value
Outline: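 Part of a panel of yeast mutants defective in DNA damage repair or cell cycle regulation. Each strain is grown with compound, and inhibition is calculated relative to solvent-treated cultures.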

[6] = NCI Yeast Anticancer Drug Screen. Data for the mlh1 rad18 strain (AID 175); details: S. cerevisiae mlh1 rad18 strain growth inhibition, stronger effect = higher value
Outline: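 In this whole-cell yeast screen, a strain with altered DNA damage repair is challenged with compound, and its growth is measured against matched vehicle-treated controls.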

[7] = at 5.0 µM (retest, dose inferred, filed as 0.5)
[8] = at 50.0 µM (retest, dose inferred, filed as 5.0)

Measured: growth inhibition

CC(=O)Oc1cccc2cccnc12
active: [1]; [7] 99% | [1]; [8] 99% | [1]; at 50.0 µM 99.2% | [2]; [7] 91% | [2]; [8] 100% | [2]; at 50.0 µM 99.3% | [3]; [7] 98% | [3]; [8] 100% | [3]; at 50.0 µM 89.2% | [4]; [7] 88% | [4]; [8] 99% | [4]; at 50.0 µM 98.8% | [5]; [7] 98% | [5]; [8] 100% | [5]; at 50.0 µM 99.2% | [6]; [7] 96% | [6]; [8] 99% | [6]; at 50.0 µM 98.1%

BrC(c1cccc2ccccc12)c1cccc2ccccc12
inactive: [1]; [7] 23% | [2]; [7] 20% | [3]; [7] 1% | [4]; [7] 0% | [5]; [7] -6% | [6]; [7] 18%
active: [1]; [8] 97% | [1]; at 50.0 µM 95.5% | [2]; [8] 97% | [2]; at 50.0 µM 94.7% | [3]; [8] 96% | [3]; at 50.0 µM 94.8% | [4]; [8] 94% | [4]; at 50.0 µM 92.8% | [5]; [8] 96% | [5]; at 50.0 µM 94.2% | [6]; [8] 95% | [6]; at 50.0 µM 95%

Cc1ccc(C23C=CC(c4ccccc4)(C2)C2C(=O)OC(=O)C23)cc1 (stereo unspecified)
active: [1]; [7] 86% | [1]; [8] 96% | [1]; at 50.0 µM 98.5% | [2]; [7] 85% | [2]; [8] 97% | [2]; at 50.0 µM 98.5% | [3]; [7] 81% | [3]; [8] 98% | [3]; at 50.0 µM 98.6% | [4]; [8] 97% | [4]; at 50.0 µM 92.2% | [5]; [7] 85% | [5]; [8] 97% | [5]; at 50.0 µM 98.7% | [6]; [7] 79% | [6]; [8] 97% | [6]; at 50.0 µM 95.8%
inactive: [4]; [7] 36%

CC(C)C1=CC23CCC4C(C)(C(=O)O)CCCC4(C)C2CC1C1C(=O)OC(=O)C13 (stereo unspecified)
active: [1]; [7] 93% | [1]; [8] 99% | [1]; at 50.0 µM 99.3% and 99.5% | [2]; [7] 96% | [2]; [8] 100% | [2]; at 50.0 µM 99.5% and 99.7% | [3]; [7] 87% | [3]; [8] 100% | [4]; [7] 85% | [4]; [8] 99% | [4]; at 50.0 µM 99% and 98.5% | [5]; [7] 90% | [5]; [8] 99% | [5]; at 50.0 µM 99% and 99.5% | [6]; [7] 90% | [6]; [8] 99% | [6]; at 50.0 µM 99.4% and 99.5%
99.6% (active) and 49.5% (inactive): [3]; at 50.0 µM

CC1CP(c2ccccc2)(c2ccccc2)(c2ccccc2)OC1(C(=O)c1ccccc1)c1ccccc1 (stereo unspecified)
inactive: [1]; [7] -1% | [1]; [8] 9% | [2]; [7] 8% | [2]; [8] 7% | [3]; [7] -21% | [3]; [8] -1% | [4]; [7] -9% | [4]; [8] 2% | [5]; [7] -1% | [5]; [8] 11% | [6]; [7] -15% | [6]; [8] 29%
active: [1]; at 50.0 µM 93.9% | [2]; at 50.0 µM 99.3% | [3]; at 50.0 µM 99.3% | [4]; at 50.0 µM 98.9% | [5]; at 50.0 µM 98.8% | [6]; at 50.0 µM 99.2%

C=CCc1c2c(ccc(=O)c1O)-c1c(cc(OC)c(OC)c1OC)CCC2NC(C)=O (stereo unspecified)
active: [1]; [8] 94% | [1]; at 50.0 µM 70.3% | [2]; [8] 98% | [3]; [8] 70% | [4]; [8] 93% | [4]; at 50.0 µM 72% | [5]; [8] 97% | [6]; [8] 97%
inactive: [1]; [7] -3% | [2]; [7] 4% | [2]; at 50.0 µM 60.5% | [3]; [7] -20% | [3]; at 50.0 µM 64.6% | [4]; [7] -12% | [5]; [7] -13% | [5]; at 50.0 µM 53.3% | [6]; [7] 8% | [6]; at 50.0 µM 67%

CC(C)(C)OC(=O)NCCc1cccc2c1oc1c(CCC(=O)O)cccc12
active: [1]; [8] 76% | [1]; at 50.0 µM 89.6% | [2]; [8] 95% | [2]; at 50.0 µM 78.4% | [4]; [8] 99% | [4]; at 50.0 µM 87% | [5]; [8] 88% | [5]; at 50.0 µM 79.6% | [6]; [8] 96% | [6]; at 50.0 µM 83.5%
inactive: [1]; [7] -14% | [2]; [7] -1% | [3]; [7] 3% | [3]; [8] 53% | [3]; at 50.0 µM 68.7% | [4]; [7] -16% | [5]; [7] -20% | [6]; [7] -7%
